Only some compounds are listed: those with a hit (about 8% of all), similar ones and a draw of the others.
KB-V1 cytotox: qHTS assay for MDR1-selective chemotherapeutics: Primary screen using the drug-selected MDR subline cells KB-V1. 3.4% of 400,000 active. KB-V1 MDR cells viability, CellTiter-Glo, 72 h. Potency, µM (highest dose often 46.1 µM), most hits filed as cytotoxic; also: % is scaled to controls: 0 for no effect and ±100 for the full control effect; nearly all actives have a fitted effect of over 60% in size
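Compound-treated KB-V1 multidrug-resistant cells, 72 h, 37 degrees C; viability by CellTiter-Glo. Fitted qHTS curves give the values.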
HT1080 IDH1KD tx: qHTS for induction of synthetic lethality in tumor cells producing 2HG: qHTS for the HT-1080-IDH1KD cell line. HT-1080 IDH1 knockdown viability, ATP luminescence, 48 h. Potency, µM (top dose mostly 46.1 µM), for the others: at the top dose activity, negative = toxicity, actives largely listed as cytotoxic. 2% of 360,000 active;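 also: 0% = DMSO wells and -100% = cell-free medium wells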
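Using the IDH1-knockdown HT-1080 line run in the same batch and compound series as the NT line, viability after 48 h at 37 °C was determined by CellTiter-Glo luminescence and expressed as % activity.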
KB-3-1 tox: qHTS assay for MDR1-selective chemotherapeutics: Primary screen using the parental adenocarcinoma cell KB-3-1; KB-3-1 viability, CellTiter-Glo ATP luminescence, 72 h; Potency, µM (highest dose often 46.1 µM), hits mostly cytotoxic; 1.4% of 400,000 active; also: % is scaled to controls: 0 for no effect and ±100 for the full control effect; nearly all actives have a fitted effect of over 60% in size
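Cells are dispensed, compounds pinned in, plates held at 37 °C for 72 h, then CellTiter-Glo is added and luminescence read after 10 minutes. Cell line: parental KB-3-1 in phenol-red-free DMEM, 10% FBS.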
SW480 rereplic: A quantitative high throughput screen for small molecules that induce DNA re-replication in SW480 colon adenocarcinoma cells; Potency, µM (highest dose often 46.1 µM), for the others: top-dose re-replication activation, hits mostly activators; 1.8% of 340,000 active; SW480 DNA re-replication, Hoechst DNA content imaging, 48 h; also: % of control where 0% means no effect; nearly all actives have a fitted effect of over 55% in size
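Readout is total intensity of Hoechst-stained nuclei, excited at 405 nm and collected at 500-530 nm. Compound treatment lasted 48 hr at 37 C in 5% CO2 before staining.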
HT1080-NT tox: qHTS for induction of synthetic lethality in tumor cells producing 2HG: qHTS for the HT-1080-NT fibrosarcoma cell line; HT-1080-NT fibrosarcoma viability, CellTiter-Glo ATP luminescence, 48 h; Potency, µM (doses to about 46.1 µM), inactives show at the highest dose activity, negative = less viability, hits mostly cytotoxic; 1.6% of 360,000 active;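 also: NT is the 2HG producing partner of a matched IDH1 knockdown line; 0% = DMSO-treated cells and -100% = media-only wells without cells; nearly all actives have a fitted effect of over 55% in size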
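Compounds were tested in concentration-response format on HT-1080-NT cells for 48 hours at 37 degrees C. Cell viability came from CellTiter-Glo luminescence; curves were classified by r2, response magnitude and activity.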
MCF10A rereplic: A quantitative high throughput screen for small molecules that induce DNA re-replication in MCF 10a normal breast cells; MCF 10A DNA re-replication, Hoechst nuclear intensity, 48 h; Potency, µM (doses to about 46.1 µM), without a hit: top-dose activity, positive = re-replication, usual class: activators; 2.9% of 350,000 active; also: % of control where 0% means no effect; nearly all actives have a fitted effect of over 50% in size
* = called active by the depositor; [ ] = remark or other dose. Calls follow the shape of the dose curve; as a rule, active = well fitted curve in the direction sought with a large enough effect; inconclusive = small, poorly fitted or top-dose-only effect, or another doubt; inactive = no such curve, though single readings can be large; an effect the other way counts as inactive or inconclusive. Potency is read from the fitted curve at half-maximal effect.

Results for COCCNC(=O)CSc1cc(=O)n(C)c2cc(Cl)ccc12 ?
KB-V1 cytotox: inactive; HT1080 IDH1KD tx: 9%; KB-3-1 tox: inactive; SW480 rereplic: 2%; HT1080-NT tox: 10%; MCF10A rereplic: 3%

Results for Cc1nn(-c2ccccc2)c(C)c1/C=N/NC(=O)c1cccs1 ?
KB-V1 cytotox: 21µM*; HT1080 IDH1KD tx: -7%; KB-3-1 tox: inconclusive; SW480 rereplic: inconclusive; HT1080-NT tox: -17%; MCF10A rereplic: 16%

How did CSc1ccccc1NC(=O)CSCc1ccc(Br)cc1 do in these assays?
KB-V1 cytotox: 21µM*; HT1080 IDH1KD tx: 16%; KB-3-1 tox: inactive; SW480 rereplic: -5%; HT1080-NT tox: 8%; MCF10A rereplic: 10%

Results for CN(C)c1ccc2ccc3cccc4ccc1c2c34 ?
KB-V1 cytotox: inactive; KB-3-1 tox: inactive

Results for O=C(Nc1c2c(nc3ccccc13)CCCC2)c1ccccc1Cl ?
KB-V1 cytotox: inactive; HT1080 IDH1KD tx: 5%; KB-3-1 tox: inactive; SW480 rereplic: 7.3µM*; HT1080-NT tox: 8%; MCF10A rereplic: 0%

What do the screens show for `C=C1C(=O)CC2=C1[C@](Cc1ccc(F)cc1)(C(=O)OC)N(C(=O)c1ccccc1)C2`?
KB-V1 cytotox: inactive; HT1080 IDH1KD tx: inconclusive; KB-3-1 tox: inconclusive; HT1080-NT tox: inconclusive

How did COc1ccc(S(=O)(=O)Oc2cccc(/C=N/N=C3/NC(=O)C(CC(=O)O)S3)c2)cc1 (stereo not given) do in these assays?
KB-V1 cytotox: inactive; HT1080 IDH1KD tx: 7%; KB-3-1 tox: inactive; SW480 rereplic: 6.5µM*; HT1080-NT tox: -3%; MCF10A rereplic: -17%

Results for O=C(CSc1ccc(-c2nc3ccccc3[nH]2)cn1)Nc1ccc(S(=O)(=O)N2CCCC2)cc1 ?
KB-V1 cytotox: inconclusive; HT1080 IDH1KD tx: -6%; KB-3-1 tox: inactive; SW480 rereplic: -19%; HT1080-NT tox: -13%; MCF10A rereplic: -51%

What do the screens show for `S=C(NCc1ccccc1)NC1CCCCC1`?
KB-V1 cytotox: inactive; HT1080 IDH1KD tx: 1%; KB-3-1 tox: inactive; SW480 rereplic: -3%; HT1080-NT tox: -2%; MCF10A rereplic: -1%

Results for CCSc1ccccc1C(=O)Nc1nc2ccccc2c(=O)[nH]1 ?
KB-V1 cytotox: 18µM*; HT1080 IDH1KD tx: inconclusive; KB-3-1 tox: inactive; SW480 rereplic: inconclusive; HT1080-NT tox: -14%; MCF10A rereplic: 21%

Results for COCc1nnc(NC(=O)CC(C)C)s1 ?
KB-V1 cytotox: inactive; HT1080 IDH1KD tx: 11%; KB-3-1 tox: inactive; SW480 rereplic: -6%; HT1080-NT tox: 2%; MCF10A rereplic: -4%

What do the screens show for `CCc1nc(N2CCN(C(=O)c3ccccc3)CC2)c2c3c(sc2n1)CCCC3`?
KB-V1 cytotox: inconclusive; HT1080 IDH1KD tx: inconclusive; KB-3-1 tox: inconclusive; SW480 rereplic: 0%; HT1080-NT tox: inconclusive; MCF10A rereplic: inconclusive

How did CCc1ccc(NC(=O)CSc2nnc(-c3ccccc3)n2C)cc1 do in these assays?
KB-V1 cytotox: inactive; KB-3-1 tox: inconclusive

How did Nc1cccc(Nc2nc(OC(C(F)(F)F)C(F)(F)F)nc(OC(C(F)(F)F)C(F)(F)F)n2)c1 do in these assays?
KB-V1 cytotox: 23µM*; HT1080 IDH1KD tx: inconclusive; KB-3-1 tox: 18µM*; SW480 rereplic: 0%[9.22 µM]; HT1080-NT tox: inconclusive; MCF10A rereplic: inconclusive

How did O=C(COc1ccc(Cl)cc1)OCc1cc(=O)n2nc(-c3cccs3)sc2n1 do in these assays?
KB-V1 cytotox: inactive; KB-3-1 tox: inactive

How did NC(N)=N/N=C/c1ccc(Br)cc1 do in these assays?
KB-V1 cytotox: inconclusive; HT1080 IDH1KD tx: inconclusive; KB-3-1 tox: inconclusive; SW480 rereplic: inconclusive; HT1080-NT tox: inconclusive; MCF10A rereplic: 18µM*

What do the screens show for `O=C(CN(Cc1ccccc1)S(=O)(=O)c1ccccc1)N/N=C/c1ccc([N+](=O)[O-])cc1`?
KB-V1 cytotox: 2.1µM*; HT1080 IDH1KD tx: -30%; KB-3-1 tox: inactive; SW480 rereplic: inconclusive; HT1080-NT tox: -27%; MCF10A rereplic: 1%

How did CCOC(=O)c1c(C)nc(C)c(C(=O)OCC)c1-c1ccc(O)c(OC)c1 do in these assays?
KB-V1 cytotox: inactive; HT1080 IDH1KD tx: -11%; KB-3-1 tox: inactive; SW480 rereplic: 3.7µM*; HT1080-NT tox: -2%; MCF10A rereplic: inconclusive

How did COc1ccccc1C(=O)NCCn1cc(SCC(=O)Nc2cc(C)on2)c2ccccc21 do in these assays?
KB-V1 cytotox: 8.2µM*; HT1080 IDH1KD tx: -6%; KB-3-1 tox: inactive; SW480 rereplic: 3%; HT1080-NT tox: 7%; MCF10A rereplic: inconclusive

What do the screens show for `CCc1ccc(OCC(=O)NC(C)C)cc1`?
KB-V1 cytotox: inconclusive; HT1080 IDH1KD tx: 21%; KB-3-1 tox: inactive; SW480 rereplic: 0%; HT1080-NT tox: 6%; MCF10A rereplic: 2%

Results for Cc1ccc(C(=O)c2cc([N+](=O)[O-])ccc2N2CCN(C)CC2)cc1 ?
KB-V1 cytotox: 3.7µM*; HT1080 IDH1KD tx: 7.3µM*; KB-3-1 tox: 5.2µM*; SW480 rereplic: 10µM*; HT1080-NT tox: 10µM*; MCF10A rereplic: 16µM*

Results for COc1ccc(NC(=O)c2ccc3ccccc3c2)cc1NS(=O)(=O)c1ccc(F)cc1 ?
KB-V1 cytotox: 21µM*; HT1080 IDH1KD tx: 6%; KB-3-1 tox: inactive; SW480 rereplic: -2%; HT1080-NT tox: 7%; MCF10A rereplic: 9%

What do the screens show for `CCOC(=O)[C@]12CCCC=C1N(CCc1ccc(OC)c(OC)c1)C(=O)[C@H](CC(=O)NCCCCc1ccccc1)C2`?
KB-V1 cytotox: 21µM*; HT1080 IDH1KD tx: inconclusive; KB-3-1 tox: inconclusive; HT1080-NT tox: inconclusive

What do the screens show for `COC(=O)c1cc(Cl)ccc1NC(=O)CSc1ncc(S(=O)(=O)c2ccc(Br)cc2)c(=O)[nH]1`?
KB-V1 cytotox: inconclusive; KB-3-1 tox: inactive

How did COC(=O)c1cccc(NC(=O)c2ccc(S(=O)(=O)N(C)c3ccccc3OC)cc2)c1 do in these assays?
KB-V1 cytotox: inconclusive; HT1080 IDH1KD tx: -28%; KB-3-1 tox: inactive; HT1080-NT tox: 0%

Assay outcomes (PubChem)
